Laboratory results published in PubChem BioAssay (NCI).
Compounds without any hit were thinned out: in the full panel of roughly 79,000, 15% have a hit. A number with no mark means an inactive call. Rule as the data show it: active = growth inhibition above about 70%; inactive = the rest.

Assay: NCI Yeast Anticancer Drug Screen. Data for the rad50 strain (AID 155);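 also: 0% = growth of vehicle-only cultures of the same strain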
Conditions: S. cerevisiae rad50 strain growth inhibition; at 50.0 µM; stronger effect = higher value
Summary of the method: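 Readout: growth inhibition relative to vehicle-treated cultures. Compound exposure was carried out in a genetically defined yeast strain deficient in DNA damage repair.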

SMILES | growth inhibition [%]
Cc1cccc(OC(=O)Oc2cccc(C)c2)c1 | -5.75
CC(=O)O[C@]12CCCCCCC1C1(O)C(O)CCC[C@H]12 (stereo not given in full) | -23.6
COC(=O)C1C(COS(C)(=O)=O)ON2CCC(OC)(OC)C12 (stereo not given) | 4.85
COc1ccc(/C=C2\C=Cc3ccccc32)cc1OC | -21.8
C[C@@H]1CN(c2ccccc2)C[C@H](C)OS(=O)O1 (stereo not given in full) | 2.65
CN(C)C(=O)Nc1cccc(OC(=O)NCCCl)c1 | 6.55
O=COC1CCCCCC1 | -8.55
O=C(NC1(C(=O)O)CCCC1)C(F)(F)F | -13.8
Cc1cc(Cl)cc(Cl)c1OCC(=O)Nc1ccc(Cl)cc1 | 6.45
CC(=O)N(C)Cc1c(O)ccc2ccccc12 | -7.25
CC1=CC(=O)C(=O)c2ccccc21 | -34.9
CCOC(=O)/C=C/c1ccc(F)cc1 | 27.6
Cc1c(O)c(=O)ccn1C1OC(CO)C(O)C1O (stereo not given) | 16.5
COc1ccc(NNc2ccc(OC)cc2)cc1 | 0.95
O=C(/C=C/C(=O)NCc1ccccc1)NCc1ccccc1 | -0.2
COc1ccc(C(=O)C(C)(c2nc3n(c2O)C(=N)N=N3)c2nc3n(c2O)C(=N)N=N3)cc1 (stereo not given) | -8.8
O=C1c2ccccc2C(=O)N1CC(F)(F)F | -11.9
O=C(c1cccc([N+](=O)[O-])c1)N1CCCCC1 | 1.4
O=C1C(Cl)=C(NC(CO)(CO)CO)C(=O)c2ccccc21 | 4.7
CCNC(=O)c1ccc(Cl)cc1 | 19.9

SMILES | growth inhibition [%]
CC(=O)c1cccc(NC(=O)Nc2ccc(Nc3ccccc3)cc2)c1 | 3.8
CC(=O)OC1CCC2(C)C(=CCC3C2CCC2(C)C(/C(C)=N/NC(N)=O)CCC32)C1 (stereo not given) | 14.4
O=c1oc2ccccc2cc1S(=O)(=O)c1ccccc1 | 1.35
COc1cccc(OC)c1/C=C1\N=C(c2ccccc2)OC1=O | -1.4
CC1C(=O)C(O)CC2C1(C)CCC1C2(C)CCC2(C)C3CC(C)(C)CCC3(C)CCC12C (stereo not given) | -7.2
Clc1ccccc1SSc1ccccc1Cl | 21.4
O=C(Nc1ccccc1-c1n[nH]c(=S)[nH]c1=O)C(F)(F)F | -2.45
OCCCN1CCCCC1 | -2.7
COc1cc(/C=C(\C#N)C(N)=O)cc(Br)c1O | -13.5
CCCCNC(=O)Oc1cccc2ccccc12 | 4.3
COC(=O)N/N=C(\C)C(CN1CCCCC1)C(C1=C(O)c2ccccc2OC1)c1ccccc1 (stereo not given) | 6.15
CC(=O)OC1COC(n2c(=S)n(-c3ccccc3)c(=O)c3cc(Br)ccc32)C(OC(C)=O)C1OC(C)=O (stereo not given) | 1.9
CCCCS(=O)(=O)CCC(N)P(=O)(O)O (stereo not given) | -26.9
COc1ccc(C=O)c(C)c1 | -4.05
O=C(CCN1C(=O)c2ccccc2C1=O)NCS(=O)(=O)O | -11.8
Nc1ccc(S(=O)(=O)Nc2nc(CN3CCCCC3)cs2)cc1 | 7.25
CC(=O)OCC1OC(n2cc(F)c(=O)[nH]c2=O)C(NC(=O)N(CCCl)N=O)C(OC(C)=O)C1OC(C)=O (stereo not given) | 2.4
CN(C)NC(=O)Nc1ccc2ccccc2c1 | -39.4
CCC(=O)Oc1ccc(Cl)cc1C | -0.3
CC1(C)CC(=O)OC/C=C\CC(Cc2ccccc2)C(=O)C1 (stereo not given) | 4.6

Assay: NCI Yeast Anticancer Drug Screen. Data for the mec2-1 strain (AID 157)
Conditions: S. cerevisiae mec2-1 strain, at 50.0 µM, stronger effect = higher value
Summary of the method: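 Mutant yeast (mec2-1) grown with compound; growth inhibition relative to vehicle control reported.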

SMILES | growth inhibition [%]
Cc1cccc(OC(=O)Oc2cccc(C)c2)c1 | -9.25
CC(=O)O[C@]12CCCCCCC1C1(O)C(O)CCC[C@H]12 (stereo not given in full) | -1.95
COC(=O)C1C(COS(C)(=O)=O)ON2CCC(OC)(OC)C12 (stereo not given) | 11.1
COc1ccc(/C=C2\C=Cc3ccccc32)cc1OC | -6
C[C@@H]1CN(c2ccccc2)C[C@H](C)OS(=O)O1 (stereo not given in full) | -1.95
CN(C)C(=O)Nc1cccc(OC(=O)NCCCl)c1 | 52.5
O=COC1CCCCCC1 | -28.9
O=C(NC1(C(=O)O)CCCC1)C(F)(F)F | 14.7
Cc1cc(Cl)cc(Cl)c1OCC(=O)Nc1ccc(Cl)cc1 | 2.45
CC(=O)N(C)Cc1c(O)ccc2ccccc12 | -21.2
CC1=CC(=O)C(=O)c2ccccc21 | -9.65
CCOC(=O)/C=C/c1ccc(F)cc1 | 2
Cc1c(O)c(=O)ccn1C1OC(CO)C(O)C1O (stereo not given) | 22.9
COc1ccc(NNc2ccc(OC)cc2)cc1 | 7.65
O=C(/C=C/C(=O)NCc1ccccc1)NCc1ccccc1 | 0.4
COc1ccc(C(=O)C(C)(c2nc3n(c2O)C(=N)N=N3)c2nc3n(c2O)C(=N)N=N3)cc1 (stereo not given) | 4.45
O=C1c2ccccc2C(=O)N1CC(F)(F)F | -4.75
O=C(c1cccc([N+](=O)[O-])c1)N1CCCCC1 | -11.8
O=C1C(Cl)=C(NC(CO)(CO)CO)C(=O)c2ccccc21 | 16.6
CCNC(=O)c1ccc(Cl)cc1 | -2.25

SMILES | growth inhibition [%]
CC(=O)c1cccc(NC(=O)Nc2ccc(Nc3ccccc3)cc2)c1 | 6.5
CC(=O)OC1CCC2(C)C(=CCC3C2CCC2(C)C(/C(C)=N/NC(N)=O)CCC32)C1 (stereo not given) | -2.8
O=c1oc2ccccc2cc1S(=O)(=O)c1ccccc1 | 4.8
COc1cccc(OC)c1/C=C1\N=C(c2ccccc2)OC1=O | -1.4
CC1C(=O)C(O)CC2C1(C)CCC1C2(C)CCC2(C)C3CC(C)(C)CCC3(C)CCC12C (stereo not given) | -2.6
Clc1ccccc1SSc1ccccc1Cl | 23.9
O=C(Nc1ccccc1-c1n[nH]c(=S)[nH]c1=O)C(F)(F)F | 2.05
OCCCN1CCCCC1 | -13.6
COc1cc(/C=C(\C#N)C(N)=O)cc(Br)c1O | -24
CCCCNC(=O)Oc1cccc2ccccc12 | -6.8
COC(=O)N/N=C(\C)C(CN1CCCCC1)C(C1=C(O)c2ccccc2OC1)c1ccccc1 (stereo not given) | 15.7
CC(=O)OC1COC(n2c(=S)n(-c3ccccc3)c(=O)c3cc(Br)ccc32)C(OC(C)=O)C1OC(C)=O (stereo not given) | -5.4
CCCCS(=O)(=O)CCC(N)P(=O)(O)O (stereo not given) | -77.8
COc1ccc(C=O)c(C)c1 | -30.1
O=C(CCN1C(=O)c2ccccc2C1=O)NCS(=O)(=O)O | -4.7
Nc1ccc(S(=O)(=O)Nc2nc(CN3CCCCC3)cs2)cc1 | -2.5
CC(=O)OCC1OC(n2cc(F)c(=O)[nH]c2=O)C(NC(=O)N(CCCl)N=O)C(OC(C)=O)C1OC(C)=O (stereo not given) | -13.9
CN(C)NC(=O)Nc1ccc2ccccc2c1 | -30.7
CCC(=O)Oc1ccc(Cl)cc1C | 7.7
CC1(C)CC(=O)OC/C=C\CC(Cc2ccccc2)C(=O)C1 (stereo not given) | 15.2
